From PubChem
The list is not random: actives were taken first. Their share in the collection is about 1.7%.
ATG4B inh: ATG4B (human) cysteine protease inhibition. Q9Y4P1. ATG4B cleavage of LC3-PLA2, NBD-HPC fluorescence, 1 h. inhibition, % at 8.33 µM. 0.51% of 340,000 active
Target sequence (Q9Y4P1 whole entry, looked up): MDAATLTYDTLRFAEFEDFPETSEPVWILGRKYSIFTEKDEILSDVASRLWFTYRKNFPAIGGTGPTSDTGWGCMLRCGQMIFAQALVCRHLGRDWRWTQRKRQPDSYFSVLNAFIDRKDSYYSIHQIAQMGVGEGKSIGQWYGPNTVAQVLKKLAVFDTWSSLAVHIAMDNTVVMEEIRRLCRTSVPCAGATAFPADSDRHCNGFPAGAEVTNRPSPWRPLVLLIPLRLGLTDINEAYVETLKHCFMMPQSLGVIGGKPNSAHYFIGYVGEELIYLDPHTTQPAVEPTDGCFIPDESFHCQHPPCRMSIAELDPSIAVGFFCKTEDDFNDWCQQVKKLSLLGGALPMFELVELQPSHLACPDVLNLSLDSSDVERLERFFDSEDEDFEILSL
Rin1 Abl inh: blocks binding of human Rin1 to Abl; AID 588664; inhibition, % at 7.35 µM; 0.4% of 360,000 active; TR-FRET Rin1/Abl binding, biochemical; in the data active = inhibition above about 5%, passing the limit was not always enough
SUMO1 PPI mod: SUMO1-SIM interaction modulation. P63165. SUMO1 binding to a labelled peptide, TR-FRET, 1 h. inhibition, % at 20 µM. 0.33% of 360,000 active; in the data active = inhibition above about 37%
Target sequence (P63165 whole entry, looked up): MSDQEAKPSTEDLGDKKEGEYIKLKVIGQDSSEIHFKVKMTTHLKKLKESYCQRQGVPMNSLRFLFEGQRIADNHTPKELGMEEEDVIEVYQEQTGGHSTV
Neddyl block: cullin neddylation inhibition | P61081+Q13564 | TR-FRET cullin neddylation, biochemical | inhibition, % at 25 µM | 0.58% of 360,000 active | AID 651699; in the data active = inhibition above about 36%
Neddyl inh conf: cullin neddylation inhibition, confirmation; 13% of 1,800 active; shares compounds with Neddyl block; calls only at 25 µM; TR-FRET cullin neddylation biochemical assay;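 also: neddylation substrate is the cullin 1 ring ligase complex with SKP2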
Large screens that a line does not name were inactive (follow-up assays come after a bar, where shown). Rule as the data show it, unless noted: active = inhibition above about 40%; inactive = the rest.

COc1cccc(NC(=O)c2cc(-c3ccco3)nc3ccccc23)c1	Neddyl block 38.2
CC1CCN(C(=O)COC(=O)c2cccc(S(=O)(=O)N3CCOCC3)c2)CC1	none (no result: ATG4B inh)
COc1ccc(N2C(=O)c3ccccc3NC23CCCCC3)cc1	Neddyl block 41.3
Cc1ccc(-c2c(C(=O)N/N=C/c3c[nH]c4ccccc34)nnn2-c2nonc2N)cc1	Neddyl block 49.4 | Neddyl inh conf inactive
CCc1nc2ccc(C(=O)NCc3ccc4c(c3)OCO4)cn2c1N(C)Cc1ccc(OC)cc1	none (no result: ATG4B inh)
Cc1cccc(CNc2ncnc3ccc(-c4ccc5c(c4)OCCO5)cc23)c1	Neddyl block 38 | Neddyl inh conf inactive
CCN(CC)S(=O)(=O)c1cccc(-c2cn3cc(C)ccc3n2)c1	Neddyl block 39 | Neddyl inh conf inactive
Cc1cn([C@H]2C[C@H](O)[C@@H](CNCc3ccccc3OCCCN3CCOCC3)O2)c(=O)[nH]c1=O	none (no result: ATG4B inh)
CC(NC(=O)c1cccc(N(C)C)c1)c1ccc(-n2ccnc2)cc1 (centres undefined)	Neddyl block 41.1 | Neddyl inh conf inactive
Cc1cc(=O)n2[nH]c(-c3ccccc3)cc2n1	Neddyl block 44 | Neddyl inh conf inactive
NS(=O)(=O)c1ccc(CCNC(=O)c2ccc3nc4ccc(Cl)cc4c(=O)n3c2)cc1	Neddyl block 47
Cc1ccc(-n2nc3c(N4CCC(C(=O)N5CCCCCC5)CC4)nnc(C)c3c2C)cc1	ATG4B inh 71
CN(C(=O)c1cccc(NC(=O)Cc2ccc(NC(=O)C3CCCN(S(=O)(=O)c4cccc([N+](=O)[O-])c4)C3)cc2)c1)C1CCC1 (centres undefined)	none
CC(Sc1nnc(C(C)Oc2ccc(F)cc2)o1)C(=O)NCc1ccc2c(c1)OCO2 (centres undefined)	none (no result: ATG4B inh)
CCN(CC)c1ccc(/C=N/NC(=O)C2CC2)cc1	Neddyl block 51 | Neddyl inh conf active
CCSc1nnc(NC(=O)CSc2nnc(CNC(=O)c3cc(OC)c(OC)c(OC)c3)o2)s1	none
c1ccc(-c2nc3ccccn3c2-c2ccccc2)cc1	Neddyl block 40
Cc1cc(=O)oc2cc(OCC(=O)Nc3ccccc3C(N)=O)c(Cl)cc12	SUMO1 PPI mod 62 (not shown: Neddyl block)
O=C(CSc1nnc2ccc(-c3ccccc3)nn12)NCC1CCCO1 (centres undefined)	Neddyl block 41.6 | Neddyl inh conf active
CC[C@]12CCCN3CCc4c(n(c5ccccc45)[C@](O)(C(=O)OC)C1)[C@@H]32	Neddyl block 43 | Neddyl inh conf inactive
CCOC(=O)N1CCN(C(=O)c2ccc3c(=O)n(CCc4ccccc4)c(=S)[nH]c3c2)CC1	none
Cc1sc2ccccc2c1CNC[C@H]1O[C@@H](n2cnc3c(N)ncnc32)[C@H](O)[C@@H]1O	none (no result: ATG4B inh)
CC1(C)CN(C2CCCCC2)C(=O)[C@H]1CC(=O)Nc1ccc(Br)cc1	none (no result: ATG4B inh)
Cc1c(C)c2cc(Cl)c(OCC(=O)Nc3ccccn3)cc2oc1=O	SUMO1 PPI mod 71 (no result: ATG4B inh)
CC(=O)c1ccc(S(=O)(=O)N2CCN(CC(=O)Nc3ccnn3C3CCCC3)CC2)cc1	none
COc1ccc(C(=O)N2CCCC(C)(C(=O)NS(=O)(=O)C3CC3)C2)cc1 (centres undefined)	none (no result: ATG4B inh)
CCn1cc(C(=O)N2CCN(c3cccc(Cl)c3)CC2)c2cc(OC)c(OC)cc2c1=O	none
COc1ccc(-c2cc(=O)oc3cc(OCC(=O)Nc4ccccn4)ccc23)cc1	SUMO1 PPI mod 43
CC(C)CC[n+]1ccn(-c2nc3ccccc3nc2[N-]S(=O)(=O)c2ccc(Cl)cc2)c1	Neddyl block 39 | Neddyl inh conf inactive
COc1ccc(N=Cc2cc(Cc3ccccc3Cl)cc([N+](=O)[O-])c2O)cc1OC	ATG4B inh 94
COc1ccc(NC(=O)Nc2nnc([C@H]3C[C@H](O)[C@@H](CO)O3)s2)cc1	none (no result: ATG4B inh)
COc1ccc(C2CC(c3ccccc3)=NN2C(=O)COC(=O)/C=C/c2ccc(O)c(OC)c2)cc1 (centres undefined)	Neddyl block 44.1 | Neddyl inh conf inactive
CCCCOCCCNC(=O)C[C@@H]1C[C@@]2(C(=O)OCC)CCC=C2N(Cc2ccc(Cl)cc2Cl)C1=O	none (no result: ATG4B inh, Rin1 Abl inh)
O=C(COc1ncnc2ccccc12)N1CCN(C(=O)c2ccco2)CC1	none
C[C@H](CO)N1C[C@H](C)[C@@H](CN(C)C(=O)c2ccc3c(c2)OCO3)Oc2cc(/C=C/c3ccccc3)ccc2S1(=O)=O	none (not shown: ATG4B inh, Neddyl block)
O=C(Cc1cccs1)NNC(=S)NCc1ccc(Cl)cc1	none
COC(=O)c1[nH]c2cccc(OC)c2c1NC(=O)CCN1CCC(C)CC1	none (not shown: Neddyl block)
O=C(N[C@@H](Cc1ccc(Br)cc1)C(=O)O)OCC1c2ccccc2-c2ccccc21	none
O=C(CSc1nnc2ccc(-c3ccc(Br)cc3)nn12)NCC1CCCO1 (centres undefined)	none
O=c1c(Cl)c(N/N=C/c2ccc(Cl)cc2)cnn1-c1ccccc1	Neddyl block 42.2 | Neddyl inh conf inactive
COc1ccc(-n2c(SCC(=O)Nc3ccc(C(N)=O)cc3)nc3ccccc3c2=O)cc1OC	none
CCCc1c(C(=O)N/N=C/c2ccc(OC)c(OCc3ccccc3)c2)nnn1-c1nonc1N	Neddyl block 42.4 | Neddyl inh conf inactive
Cc1ccc2nc(NC3=NC4(CCCC4)C4=C(CCCC4=O)N3)oc2c1	none (no result: ATG4B inh)
Cc1ccc(NC(=O)CN(C)C(=O)c2cccc(-n3cccc3)c2)cc1	SUMO1 PPI mod 48
COc1cccc(/C=C/C(=O)OCC(=O)NCc2ccco2)c1	Neddyl block 49.0 | Neddyl inh conf inactive
COCCNC(=O)CSc1ccc(-c2nc3ccccc3[nH]2)cn1	Neddyl block 49.0 | Neddyl inh conf active
CC(=O)Nc1cccc(N/C=C(\C=O)c2nc3ccccc3o2)c1	Neddyl block 54.7 | Neddyl inh conf inactive
COc1ccc(/C=N/NC(=O)c2ccc(O)cc2O)cc1CSc1ccccn1	Neddyl block 43.3 | Neddyl inh conf inactive
Cc1ccc(S(=O)(=O)Nc2nc3ccccc3nc2NCC2CCCO2)cc1 (centres undefined)	Neddyl block 40.0 | Neddyl inh conf inactive
OC(c1cc(Cl)cc(Cl)c1)c1ncc(-c2ccccc2F)[nH]1 (centres undefined)	none (no result: ATG4B inh)
CCOC1CCCc2oc(-c3ccsc3)c(-c3cnc(OC)nc3)c21 (centres undefined)	none (no result: ATG4B inh, Rin1 Abl inh)
c1nc(NCc2ccc3c(c2)OCO3)c2cc(-c3ccc4c(c3)OCCO4)ccc2n1	none
CCNC(=O)C1(C)CCCN(C(=O)c2nc3ccccc3s2)C1 (centres undefined)	none (no result: ATG4B inh)
COc1cc2c(cc1OC)/C(=C/C(=O)c1ccc(C)cc1)NCC2	Neddyl block 43 | Neddyl inh conf inactive
COc1cc2c(cc1OC)C(COc1ccc(C(C)C)cc1)NCC2 (centres undefined)	Neddyl block 41.6 | Neddyl inh conf inactive
CC(=O)N1CCN(c2ccc(NC(=O)c3ccc(OCc4ccccc4)cc3)cc2)CC1	Neddyl block 44.1 | Neddyl inh conf inactive
CCOC(=O)c1snc2c(=O)[nH]cnc12	Neddyl block 49 | Neddyl inh conf inactive
O=C1CN(C(=O)COc2ccccc2Cl)c2ccccc2N1	none
COc1cc2cc(c1Cl)N(C)C(=O)CC(OC(=O)C(C)N(C)C(C)=O)C1(C)OC1C(C)C1CC(O)(NC(=O)O1)C(OC)C=CC=C(C)C2 (centres undefined)	none
CCc1ccc(-c2cc(C(=O)Nc3c(C)n(C)n(-c4ccccc4)c3=O)c3ccccc3n2)s1	Neddyl block 41.3 | Neddyl inh conf inactive
CCC/C=C/c1ccc(CN2C(C)C(=O)N(Cc3cn(CCC4OCCCO4)nn3)CCS2(=O)=O)cc1 (centres undefined)	none (no result: ATG4B inh)
